# Measured values as given in PubChem BioAssay AID652023 (National Center for Advancing Translational Sciences (NCATS), 2013).
# Some of the results follow. Results filed as inconclusive are left out. Calls of active or inactive are those of the source. Calls come from the whole dose curve; as a rule, active = well fitted inhibition curve with a large enough effect; inconclusive = small, poorly fitted or top-dose-only effect; inactive = flat fitted curve, though single readings scatter.
# Molecular target: Thioredoxin reductase 1, cytoplasmic (Rattus norvegicus) (UniProt O89049)
# Assay: qHTS Assay for Inhibitors of Mammalian Selenoprotein Thioredoxin Reductase 1 (TrxR1): Hit Validation in Primary Screen
# Conditions: recombinant TrxR1, NADPH fluorescence consumption, selenite substrate
# Description: The selenoprotein thioredoxin reductase (TrxR; EC 1.8.1.9) is a FAD containing homodimeric pyridine nucleotide-disulfide oxidoreductase with many cellular roles. Together with NADPH and its prime substrate thioredoxin (Trx), the enzyme forms the core of the Trx system. The mammalian Trx system exerts a wide spectrum of functions including redox regulation, antioxidant defense, regulation of transcription factors as well as support of cell growth and replication. Many of these functions involve the reduction of Trx, which may subsequently reduce a number of different substrates including ribonucleotide reductase, peroxiredoxins or NFkB. […]
# Assay protocol: 2 uL of reagents (buffer in column 4 as negative control and 90 nM rTrxR1 in columns 1-3 and 5-48) were dispensed into Greiner black solid-bottom 1,536-well assay plates, followed by 1 uL of NADPH (400 uM final concentration) to each well. […] The plate was immediately transferred to a ViewLux high-throughput CCD imager (PerkinElmer), wherein kinetic measurements of NADPH fluorescence (Ex 340 nm, Em 450 nm) were acquired (8 minute kinetic read). Read 1 was utilized to assess the capacity of a compound to serve as an rTrxR1 substrate, i.e. a decrease in NADPH fluorescence compared to the no-compound background is an indication of a substrate behavior for that particular compound. […]
# Chain of Thioredoxin reductase 1, cytoplasmic (Rattus norvegicus) (O89049 whole entry, looked up): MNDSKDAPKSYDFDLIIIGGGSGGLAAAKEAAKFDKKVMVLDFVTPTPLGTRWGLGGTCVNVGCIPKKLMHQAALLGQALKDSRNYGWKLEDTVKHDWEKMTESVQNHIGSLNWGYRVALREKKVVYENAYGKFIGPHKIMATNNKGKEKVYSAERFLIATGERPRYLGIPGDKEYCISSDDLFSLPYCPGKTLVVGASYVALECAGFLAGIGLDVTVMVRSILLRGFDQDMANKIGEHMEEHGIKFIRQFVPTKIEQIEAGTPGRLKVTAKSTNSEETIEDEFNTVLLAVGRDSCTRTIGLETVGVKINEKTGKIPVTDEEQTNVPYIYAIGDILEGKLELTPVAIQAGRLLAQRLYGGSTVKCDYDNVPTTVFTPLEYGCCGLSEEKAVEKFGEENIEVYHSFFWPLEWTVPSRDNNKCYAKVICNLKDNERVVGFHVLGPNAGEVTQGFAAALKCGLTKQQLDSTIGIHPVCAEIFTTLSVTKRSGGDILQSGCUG
smiles,measurement,value
CC1CCN(C(=O)c2ccc(S(=O)(=O)Cc3cc(F)ccc3F)c([N+](=O)[O-])c2)CC1,Potency,2380 nM (active)
